Source: PubChem BioAssay
Sampled rows, rich in hits. Any-hit rate of the full collection: about 3.1%.
CF NFkB block: blocks PAF-induced NF-kB reporter in cystic fibrosis cells; AID 588850; inhibition, % at 5 µM; KKLEB NF-kB-GFP reporter, GFP fluorescence overnight; actives 0.86% (n = 360,000);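 active = at least 50% inhibition at 5 µM, scaled per plate between neutral and stimulator controls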;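 also: PAF is a Pseudomonas aeruginosa culture filtrate used as stimulus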
PPC-1+TRAIL kill: kills PPC-1 cancer cells in the presence of TRAIL | PPC-1 cells + TRAIL, ATPLite viability luminescence | cell killing (% activity), % at 4 µM or 5 µM | actives 0.41% (n = 220,000) | AID 1443;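 active = cell killing above 50% in the first pass at 4 µM, then a duplicate retest at 5 µM averaging 50% or more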
HIF-2a block: inhibitors of HIF-2a. 786-0 RCC cells HIF-2a reporter, luciferase luminescence, overnight. inhibition, % at 18.8 µM. actives 0.72% (n = 360,000). AID 624352;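 active = inhibition of the luminescence signal of 40% or more relative to plate controls, in a single-dose primary screen at 18.75 µM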
Peg3 prom inh-1: inhibitors of Peg3 promoter; HeLa PEG-Prom luciferase reporter, luminescence, overnight; inhibition, % at 20 µM; actives 1.7% (n = 360,000); AID 588405;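 active = inhibition of at least 50% at 20 µM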
C8 TRAIL sens: sensitizes caspase-8 expressing cells to TRAIL. NB7+C8 cells + TRAIL, ATPlite viability luminescence. inhibition (viability loss, TRAIL sensitization), % at 10 µM. actives 1% (n = 360,000);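 active = compounds causing at least 50% loss of cell viability in the single-dose screen, relative to plate controls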
KKLEB cytotox: CF airway cell cytotoxicity counter-screen | KKLEB CF airway cells viability, ATPlite luminescence, overnight; hits give low values; cells stimulated with P. aeruginosa culture filtrate | activity change (cytotoxicity), % at 5 µM | actives 0.36% (n = 360,000) | AID 602141;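 active = corrected activity change at or below -50% at 5 µM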
Peg3 prom inh-2: confirmation of Peg3 promoter inhibitors; shares compounds with Peg3 prom inh-1; HeLa PEG-Prom luciferase reporter, luminescence, overnight; inhibition, % at 20 µM; actives 84% (n = 1,300); AID 602417;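 active = at 20 µM dose, 40% or more inhibition averaged across four replicates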
Large screens that a line does not name were inactive (follow-up assays come after a bar, where shown).

O=C(CN(C(=O)c1csnn1)c1ccccc1F)NCc1ccc2c(c1)OCO2	none (no result: PPC-1+TRAIL kill)
CCCN1CCc2c(sc(NC(=O)c3ccc(S(=O)(=O)N4CCN(C(=O)OCC)CC4)cc3)c2C(N)=O)C1	Peg3 prom inh-1 65.1 (no result: PPC-1+TRAIL kill) | Peg3 prom inh-2 57.9
O=C(CC1(CC(=O)N2CCOCC2)CCCC1)Nc1ccc(F)cc1	none (no result: PPC-1+TRAIL kill)
Cc1cc(Br)ccc1NC(=O)CNC(=O)Cn1ncc(Cl)c(Cl)c1=O	CF NFkB block 90.8, Peg3 prom inh-1 111.1, KKLEB cytotox -51.0 | Peg3 prom inh-2 97.7
COc1ccc(C[C@H]2CN3C(=NC[C@@H]3Cc3ccc(O)cc3)N2C[C@H](C)NC(=O)c2ccc(C)c(Br)c2)cc1	Peg3 prom inh-1 101 | Peg3 prom inh-2 97
O=C1[C@H]2[C@@H]3CCN1CCC[C@@H]2C=C[C@@H]3c1ccc(Br)cc1	none (no result: CF NFkB block, PPC-1+TRAIL kill, Peg3 prom inh-1, KKLEB cytotox)
CCN(Cc1ccccc1)S(=O)(=O)c1ccc(C(=O)N(CCCN(C)C)c2nc3cc4c(cc3s2)OCO4)cc1	Peg3 prom inh-1 87.0 (no result: PPC-1+TRAIL kill) | Peg3 prom inh-2 98.7
Cc1oc(-c2cccc(Cl)c2)nc1CN1CCC(C(=O)NCCCN2CCCC2=O)CC1	none
O=C(COc1ccc2c(c1)CCC2)Nc1ccccn1	HIF-2a block 60, Peg3 prom inh-1 75, C8 TRAIL sens 84 (no result: PPC-1+TRAIL kill) | Peg3 prom inh-2 67
Brc1ccc(N/N=C(/N=Nc2nn[nH]n2)c2ccccc2)cc1	Peg3 prom inh-1 70 | Peg3 prom inh-2 64
COc1cccc(CN2CC(C(=O)N(C)Cc3ccnc4ccccc34)CCC2=O)c1 (configuration not stated)	none (no result: PPC-1+TRAIL kill)
Cc1ccccc1NC(=O)Nc1nc(C(N)Cc2ccccc2)cs1 (configuration not stated)	Peg3 prom inh-1 73 (no result: PPC-1+TRAIL kill) | Peg3 prom inh-2 42
CN1CCN(c2ccc(-c3cccc(NC(=O)COc4ccc(Cl)cc4Cl)c3)nn2)CC1	Peg3 prom inh-1 53.7, C8 TRAIL sens 66.9, KKLEB cytotox -57.7 (no result: PPC-1+TRAIL kill) | Peg3 prom inh-2 inactive
O=C(Nc1ccc(CN2CCCCC2)cc1)Nc1ccc(Br)cc1Cl	Peg3 prom inh-1 67 | Peg3 prom inh-2 96
O=C(NC1CCCCC1)N(Cc1nc2ccccc2c(=O)[nH]1)C1CCCCC1	none
Cc1ccc(NC(=S)NC(=O)c2ccc(F)cc2)cc1S(=O)(=O)Nc1ccccc1Cl	Peg3 prom inh-1 55 | Peg3 prom inh-2 58
COc1ccc(NC(=O)c2cc(-c3ccccn3)nc3ccccc23)cc1S(=O)(=O)N(C)C	Peg3 prom inh-1 61 (no result: PPC-1+TRAIL kill) | Peg3 prom inh-2 54
Cc1ccccc1NC(=O)Nc1nc(C(N)C2CCCCC2)cs1 (configuration not stated)	Peg3 prom inh-1 86 (no result: PPC-1+TRAIL kill) | Peg3 prom inh-2 81
C[C@@H]1CC=C[C@H]2[C@H]1C(=O)N(Cc1ccccc1)[C@H]2c1ccoc1	none
Cc1c(CCC(=O)NCC(=O)NCC(=O)O)c(=O)oc2cc3oc4c(c3cc12)CCCC4	none (no result: PPC-1+TRAIL kill)
Cc1nc(-c2cccc(NC(=O)c3ccco3)c2)cs1	none (no result: PPC-1+TRAIL kill)
COc1ccc(C(NC(C)=O)c2ccc3cccnc3c2O)c(OC)c1 (configuration not stated)	Peg3 prom inh-1 61 | Peg3 prom inh-2 65
OCC1OC(n2ccc3c(NO)ncnc32)C(O)C1O (configuration not stated)	CF NFkB block 86.4, Peg3 prom inh-1 100.2, C8 TRAIL sens 92.1, KKLEB cytotox -91.6 (no result: PPC-1+TRAIL kill) | Peg3 prom inh-2 97.8
CCC1=C(c2ccc(C)cc2)S(=O)(=O)N=C1N1CCC(C(=O)NCCCN2CCCCC2C)CC1 (configuration not stated)	none (no result: PPC-1+TRAIL kill)
OCCN1CCN(C2CCC(c3ccc(F)cc3)c3ccc(F)cc32)CC1 (configuration not stated)	Peg3 prom inh-1 56 (no result: PPC-1+TRAIL kill) | Peg3 prom inh-2 73
CCCCC1C(=O)N(c2ccccc2)N(c2ccc(O)cc2)C1=O (configuration not stated)	CF NFkB block 82, HIF-2a block 95, Peg3 prom inh-1 101, C8 TRAIL sens 57 (no result: PPC-1+TRAIL kill) | Peg3 prom inh-2 74
O=C(C[C@@H]1C/C=C\C[C@@H](Cc2ccc(F)cc2)C(=O)OC[C@@H](Cc2ccccc2)NC1=O)N[C@H](CO)Cc1ccccc1	Peg3 prom inh-1 62.9 (no result: PPC-1+TRAIL kill) | Peg3 prom inh-2 inactive
Cc1cccc(N2CCN(C(=O)C3CCN(c4ncnc5c4nc4n5CCCCC4)CC3)CC2)c1C	Peg3 prom inh-1 52.2 (no result: PPC-1+TRAIL kill) | Peg3 prom inh-2 58.4
CC1=C(C(=O)Nc2cc(C(=O)N(C)Cc3ccccc3)ccc2C)SCCO1	none (no result: PPC-1+TRAIL kill)
CC1=C(C(=O)Nc2ccc(CC(=O)NCc3ccccc3C)cc2)SCCO1	none (no result: PPC-1+TRAIL kill)
Cc1ccc(CN(C)C(=O)CSc2nnc3n2CCCCC3)c(C)c1	none (no result: PPC-1+TRAIL kill)
CCCc1nc(SCC(=O)N2CCc3ccccc32)c2c(=O)n(C)c(=O)n(C)c2n1	none (no result: CF NFkB block, HIF-2a block, Peg3 prom inh-1, C8 TRAIL sens, KKLEB cytotox)
COc1cc(OC)c(-c2nc3ccccc3s2)cc1OC	none
COc1ccc(N=Nc2cc(OC)c(N)cc2OC)cc1	none (no result: PPC-1+TRAIL kill)
Cc1cccc(N2CCN(C(=O)C3CCN(c4ncnc5c4nc4n5CCCCC4)CC3)CC2C)c1 (configuration not stated)	Peg3 prom inh-1 55.3 (no result: PPC-1+TRAIL kill) | Peg3 prom inh-2 43.1
O=C1N=C(C=c2ccc(=Cc3[nH]c(=O)[nH]c3O)cc2)C(=O)N1	none (no result: CF NFkB block, HIF-2a block, Peg3 prom inh-1, C8 TRAIL sens, KKLEB cytotox)
O=C1N[C@@H](c2ccccc2)COC(=O)[C@@H](Cc2ccc(F)cc2)CC/C=C/C[C@H]1CC(=O)N(CCO)Cc1ccccc1	Peg3 prom inh-1 52.4 (no result: PPC-1+TRAIL kill) | Peg3 prom inh-2 46.9
COc1ccc(C#Cc2ccc3c(c2)c(=O)c2ccccc2n3C)cc1	none (no result: PPC-1+TRAIL kill)
OCc1ccccc1SSc1ccccc1CO	none (no result: PPC-1+TRAIL kill)
COc1ccc(/C=C/C(=O)c2ccc3c4c(cccc24)CC3)cc1OC	Peg3 prom inh-1 69 | Peg3 prom inh-2 84
COc1cc2c(oc(=O)c3cc(C)cc(OC)c32)c2c(C3OC(C)C(O)C(C)(O)C3O)ccc(O)c12 (configuration not stated)	HIF-2a block 58, Peg3 prom inh-1 100 (no result: PPC-1+TRAIL kill) | Peg3 prom inh-2 99
CC(=O)c1ccc(Nc2cc(C)nc3ccc(C)cc23)cc1	Peg3 prom inh-1 81.6 | Peg3 prom inh-2 87.3
O=S(=O)(c1cccc(F)c1)N1CCN(c2nc(-c3cccnc3)nc3ccccc23)CC1	Peg3 prom inh-1 53 (no result: PPC-1+TRAIL kill) | Peg3 prom inh-2 55
Cc1cc(C)c(C(=O)COc2cccnc2[N+](=O)[O-])cc1C	none
O=C(N=C1SC2CS(=O)(=O)CC2N1Cc1ccccc1Cl)C1CC1 (configuration not stated)	none (no result: PPC-1+TRAIL kill)
O=C1C(Nc2ccccc2)=C(N2CCCCC2)C(=O)c2ccccc21	none
COc1ccc2cc(/C(C)=N/NC(=O)c3cc(C)oc3C)ccc2c1	none (no result: PPC-1+TRAIL kill)
CC(C)(c1ccccc1)c1ccc(OCCN2CCOCC2)cc1	none (no result: PPC-1+TRAIL kill)
